Z-score data for 109 sequences are collected here from PubChem BioAssay AID1508600 (Functional Genomics Laboratory (NCATS/FGL), 2020).

Screen size: about 53,000 sequences; about 3,700 (7%) were called active.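 How the source made its calls: active means gene knockdowns whose robust z-score for IL-1 alpha signal is at least 2 or at most -2, so actives lie on both sides; inactive means the rest.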 The sample as a whole holds a higher share of actives than the screen did.

This assay is described as follows: Components of the Cytosolic LPS Sensing Pathway: Gene Identification via Genome-wide siRNA Screen.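 Further: robust z of the log signal after scaling to non-targeting control siRNA wells of the plate.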 To be noted: RAW264.7 macrophages, IL-1a HTRF, actives lie on both sides, screened at 100 nM (by protocol), cells primed 5 h with Pam3CSK4 first. In outline: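 Knockdown: 100 nM siRNA, 48h, RAW264.7. Stimulation: Pam3CSK4 5 h, then LipidA via TransIT-TKO 24 h. Output: supernatant IL-1a HTRF, negative-control-normalized, log robust z-score; viability by CellTiter-Glo.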
Background: TR-FRET usually uses a lanthanide donor and a delayed reading to cut background.
On to GCCCAGAGUUACGAGUAUGTT against Aacs, for which the z-score is 2.23 (active). Turning to GCUUGGGUCAUAGGGAUGATT against Olfr1288, the z-score was -0.371 (inactive).

In the case of GGUGCUGCUGAGAUUUUUCTT against Pxt1, the z-score was 0.555 (inactive). With CCUCGAGUGGUUGGAUAAGTT against Vps25, the z-score is -2 (active). For the sequence GGAUGAGCAUAAAAGUCCUTT against Atf7ip, the z-score is -0.536 (inactive). In the case of GCAACAAUGAGAGACCACATT against Htr5a, the z-score was 3.27 (active).

In the case of GGAAGGAGAAAGAGUAUGATT against Mnt, the z-score was 0.525 (inactive).

For GGCCCAGGUGGAUAGUUAUTT against Cep120, the z-score is 2.03 (active). Regarding GCAGCUGUCAUGUAUACAGTT against Olfr59, the z-score is -0.867 (inactive). Regarding GCCAAGUGAUUGAAAAAACTT against Lnpk, the z-score is -0.423 (inactive). GGACUCACAGAAAUUUCCATT against Slc36a1: the z-score is -1.53 (inactive).

Turning to GGUUUUGUAGGAGUCUCUCTT against Vmn1r54, the z-score was 0.247 (inactive).

Consider GGCUCAUUCCUCUUCUUCCTT against Serhl, for which the z-score is -3.08 (active).

As to GCGUAGACUUGAGGACUUATT against Uimc1, the z-score was -0.705 (inactive). Turning to GCUACUUCGGGAAUUUUACTT against Ttc21a, the z-score was -1.16 (inactive). For the sequence GCCCAGGUCUAAUGUCUAATT against Tac4, the z-score is 0.234 (inactive). GGUAUUCCUCUAGAUCAGATT against Dysf: the z-score is 0.627 (inactive). With GGUGAAAGACACUUGAAUUTT against Cdk2, the z-score was 0.625 (inactive). With CCCAUGAUCUGGAAGAGACTT against Il1a, the z-score is -2.08 (active).

Consider CCUUCUAGUUUGCCUCUGGTT against Olfr877, for which the z-score was 0.332 (inactive). As for GGAUGAAGAACUGAAAUCUTT against Unc13b, the z-score was 0.167 (inactive). As to GGUCAUCAGCUUGUAACCATT against Mmadhc, the z-score is -1.37 (inactive). In the case of GGAACAUUGGCAUCACGACTT against Acy1, the z-score was 0.901 (inactive). Consider GGAUAUCGUCUGCUACCUGTT against Dgkb, for which the z-score is 0.945 (inactive).

With GCACUUUGGGUUUAAGUACTT against Ndrg4, the z-score is 3.7 (active).

As for GCGGAACUUUCAUUGCUGGTT against Rabggta, the z-score was 1.85 (inactive). On to GGUAUGAAACCGUAUAAAUTT against Zfp60, for which the z-score is 0.00529 (inactive). GGUUAAACUACAACAGUUGTT against Tmco5: the z-score was 1.04 (inactive). For the sequence GGCCAUGGUUAAACCAUAUTT against Pdcl2, the z-score was 0.791 (inactive). On to GCUACUAAAUUCUGUUUUGTT against Nol4l, for which the z-score is 0.325 (inactive). Take GGAAAUUUCAGUCGUAGUATT against Mgat4c: the z-score was 0.642 (inactive). As for GGUACCAUAUGAGAGCUAATT against Tsr2, the z-score is 2.7 (active). Take CCAUACUACGGAUGUUUGATT against Calb2: the z-score was 0.677 (inactive). Take CCUAAUUGAAAUCAGCAGUTT against Hip1r: the z-score is 1.14 (inactive). As for GGCAGGAGAAAGGCCUUUUTT against Olfr535, the figure is 0.123 (inactive); as for GGUUCGCCCUUGGAAAUGGTT against Dmap1, -0.258 (inactive). Consider CGACGACUAGACCUCAUCUTT against Dtx4, for which the z-score was -0.624 (inactive). Consider GCUAGGUGAUCAGAGAACUTT against Nsl1, for which the z-score is 0.222 (inactive). As for GGCAACUUCAAGUCCAUAUTT against Pnma3, the figure is 3.18 (active); as for GCAUUUCGACGCGGCUUUUTT against Snapc1, 0.617 (inactive); as for GCCCAUUGUAUGACUGCCGTT against Gfra2, 3.21 (active). With GCCUAUGGGUCAUUUCAAATT against Dock11, the z-score is -0.968 (inactive). Regarding GGCAAGGAUGAUGUCUUCGTT against Upk1a, the z-score was -1.33 (inactive). To GCGGAUUGUCUUCCUAGACTT against Smg9 belongs -1.14 (inactive); to GGUUCUGUAAAUUCAACUATT against Zfp593, 0.706 (inactive); to GGGCACUGGAACAGAUUUUTT against Ccnh, 4.27 (active). GGUGUCUCUCCAGGAUAACTT against Ctrl: the z-score is -0.511 (inactive). As to GCAUCCUCUCACUCUCAAUTT against Grin2a, the z-score is 2.37 (active). As for GGCAUUUACUACUUCAUAGTT against Nfam1, the figure is 0.738 (inactive); as for CCAAGGUAUGAAGAUAUUUTT against Rfpl4, 0.575 (inactive); as for GCAACGGAGGGUCAUUUCATT against Wipf2, 2.54 (active). For GGCAAACAACUGAAUAAGGTT against Pbsn, the z-score was -0.611 (inactive). Turning to GGUAUCCUGAUUGUUGAGUTT against Fam228a, the z-score is 1.18 (inactive). As for GGAGUCACACCUGAAUUGCTT against Cep89, the figure is 0.129 (inactive); as for GGAUGUUGAACAAAAGAAGTT against Abce1, -0.863 (inactive). To CGAACGUGAUGAGUUAUGGTT against Vmn1r83 belongs -2.67 (active). To GGUUCCUAAACAUACUUGUTT against Swi5 belongs 0.478 (inactive); to GGGUCCUAAGACUAUUGAUTT against Eif4g1, 0.274 (inactive). Consider CGGAAGGAAGUGCCUAAACTT against Rcc2, for which the z-score was 0.668 (inactive).

GGUAUGAGCUGAUCAAGUATT against Slc27a2: the z-score is 1.67 (inactive). Regarding GGAAGAGCAGGCAUCCAUATT against Ranbp10, the z-score is -0.294 (inactive). CACUGCUGUAAUCCCUAUGTT against Olfr1002: the z-score was 0.4 (inactive). For the sequence CGAUUCUUUAGGAACUUUGTT against Pak7, the z-score is -0.0771 (inactive). As for GCUACAGAAACCCGGGUAGTT against Jsrp1, the z-score was -1.46 (inactive). Turning to GGACCACAGAAGUUCUCAUTT against Pira2, the z-score is -2.88 (active). For GGAGAUAAUCCUUGUCACGTT against Whamm, the z-score was 0.592 (inactive). As for GCCACUUUAGUAUGGAAUGTT against Nxt1, the figure is 0.822 (inactive). CGUUUGUUACUCUUCAGCUTT against Olfr1461: the z-score is -1.07 (inactive). For the sequence GGUGAAGAGGAAGAUCCUGTT against Ctdnep1, the z-score is 0.421 (inactive). Turning to GCGUAGGUCAUCCUUGUAATT against Samd4, the z-score was -2.22 (active). Take GGUUUUGGUUUUGUGGAAUTT against Srsf5: the z-score is 1.45 (inactive). As for CCUUAAAACAGAUCCACUUTT against Nell2, the figure is 0.473 (inactive). With GCUGUACGUAGAUUCCAGATT against Mmp21, the z-score is 1.48 (inactive).

As to GCGACGAGAAGAAUCUGCUTT against Mtcl1, the z-score was -0.641 (inactive). To GGAGAGAACUGAUGAAUCCTT against Sdhaf2 belongs -0.26 (inactive); to GGACUAUCCAGGAAUCGUGTT against Ergic3, 0.713 (inactive); to CCCACAAGUUUCAUCUGACTT against Aknaos, -0.164 (inactive).

Consider CCUAGUAGCCGAGAAACAUTT against Olfr1137, for which the z-score was -0.705 (inactive).

As for GCUUAGACAACGACAUUUCTT against Mcoln3, the z-score is 2.04 (active).

In the case of GGGCUUGAUUGUGAAAGAATT against Tlr12, the z-score was -1.82 (inactive).

Regarding GCAUCAUCACCACCAUCACTT against Pou3f3, the z-score is -0.598 (inactive).

With GGAUCUGACAGCUCAUUUUTT against Casp7, the z-score is 1.01 (inactive). Turning to GCUUCAACAUGCUUUGUUUTT against A430010J10Rik, the z-score was -0.555 (inactive).

Regarding GGCAUGAUUAUUGUGUUUGTT against Abcb11, the z-score is 0.41 (inactive). For the sequence GCUGUGCAGCCACAAGUGATT against Gpr142, the z-score is 8.63 (active).

With UGGUGAAUACCAGUCUAAUTT against Tnfrsf23, the z-score was 0.0551 (inactive). For the sequence CCGUAUUUGUGCUGUGUCUTT against Olfr275, the z-score was -1.53 (inactive). To GCUUGGAAGACAUUGACCCTT against Brsk2 belongs -0.996 (inactive); to CGUAGCUGUAAUUCUUCAGTT against Pcdhgb2, 2.02 (active). GGAGAUCCGGAAUUUUUAATT against Per2: the z-score was -0.0639 (inactive). As for GGCCGUUAUUAAAUUCAUATT against Twsg1, the z-score was -0.609 (inactive). To GCAUUACUAAUCAAAGUGGTT against Abcb1b belongs -0.78 (inactive).

With GCAUGAUUACCCAUUUCAATT against Tax1bp1, the z-score is 0.334 (inactive).

CGAAGGAGUCAAAACUGGGTT against Klk1b8: the z-score was -1.79 (inactive). In the case of GGAAGCUACAUGCUGUUCCTT against Anln, the z-score is 0.737 (inactive). To CCACCUGACUUUUGGAAGATT against Coro1b belongs -1.8 (inactive); to CCACUCUAAUGAUGUUUUUTT against Slc46a3, 0.411 (inactive). As to CCAACUCGGCUGUUUUUUATT against F11r, the z-score was 0.149 (inactive). To GCACAUUUAUCCCGGUGUATT against Pnpla2 belongs -2.01 (active); to GGCAAACGAUAAAGAAAUCTT against Ptp4a2, 1.58 (inactive). In the case of GGAGAUGAAGUGGACAGACTT against Anapc13, the z-score was 1.02 (inactive).

Take GGGAGGAGAGGACAAAUUATT against Ywhae: the z-score was 1.66 (inactive). Regarding GCCGUCUACCCUGAUAACATT against Cp, the z-score was 0.67 (inactive). CCGAUUGAUAAAGUCACAUTT against Zfat: the z-score is 0.241 (inactive).

As for GGGUGACAACCAAAGACUGTT against Mill1, the z-score was 0.174 (inactive). Regarding GCCAUGCAUCUGGAUUUACTT against Nat1, the z-score is 1.19 (inactive).

On to GGUUUGUUUUUGUUCGUUUTT against Cytip, for which the z-score was -0.067 (inactive). In the case of GGAGAACUUCCUAUACUAUTT against Apobec2, the z-score was 0.448 (inactive). With CCUAAGGCAAUCCCUAUUGTT against Gprasp1, the z-score was -0.424 (inactive).
